Bioassay records from PubChem BioAssay.
Compounds with a hit are over-represented: about 21% of the library has one in this group of screens.
Pf growth 48h – Primary qHTS for delayed death inhibitors of the malarial parasite plastid, 48 hour incubation; P. falciparum luciferase growth in erythrocytes, 48 h; Potency, µM (doses to about 28.7 µM), for the others: top-dose activity change, negative = inhibition, actives largely listed as inhibitors; 5.9% of 310,000 active; AID 504832, 2011; also: potency is read from the fitted curve at half-maximal effect; % is scaled to controls: 0 for no effect and ±100 for the full control effect
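Luminescence readout; reporter = integrated firefly luciferase in P. falciparum. RBC culture at 2% hematocrit, 0.1% parasitemia final, 37 C/5% CO2; decreased signal taken as growth inhibition.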
Cycloheximide cs – Cycloheximide Counterscreen for Small Molecule Inhibitors of Shiga Toxin; max response, %; cell reporter, cycloheximide protein synthesis inhibition counterscreen; 12% of 300,000 active; in the data active = max response mostly above about 13%, no sharp cut-off; inactive = mostly below about 14%; also: read at 38.3 µM for the half of the compounds with a filed dose; 0% is about no effect
NS1 inh – qHTS Assay for Inhibitors of Influenza NS1 Protein Function. Potency, µM (top dose mostly 46.1 µM), for inactives: at the highest dose activity, positive = more growth. 0.4% of 270,000 active. AID 2326, 2010; calls by dose curve; also: potency is read from the fitted curve at half-maximal effect; actives are rising curves; nearly all actives have a fitted effect of over 50% in size
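Compounds were scored for reversing the slow growth caused by influenza A NS1 in S. cerevisiae, measured by optical density at 600 nm. Assay medium contained 2% galactose at pH 6.0; NS1-free yeast of the same strain were the positive control.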
Shiga inhibitor – A qHTS for Small Molecule Inhibitors of Shiga Toxin; Vero cells, Shiga toxin protein synthesis inhibition reporter; inhibition, % at 38.7 µM; 9.2% of 290,000 active; in the data active = inhibition mostly above about 28%, no sharp cut-off; inactive = mostly below about 43%; also: 0% is about no effect
Pf growth 96h – Primary qHTS for delayed death inhibitors of the malarial parasite plastid, 96 hour incubation | P. falciparum luciferase reporter growth, 96 h | Potency, µM (series often up to 28.7 µM), inactives show top-dose activity change, negative = inhibition, hits mostly inhibitors | 6.9% of 320,000 active | AID 504834, 2011; also: potency is read from the fitted curve at half-maximal effect; % is scaled to controls: 0 for no effect and ±100 for the full control effect
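Parasite growth measured via integrated firefly luciferase reporter in P. falciparum. Infected erythrocytes at 2% hematocrit, 0.05% parasitemia final were treated 96 hours at 37 C under 5% CO2, and luminescence was read.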
The depositor's hits bear a star; i = inactive; ? = inconclusive; / = no result shown; + = active, no number; [ ] = dose if it differs, or a comment. Unless noted, calls follow the shape of the dose curve; as a rule, active = well fitted inhibition curve with a large enough effect; inconclusive = small, poorly fitted or top-dose-only effect, or another doubt; inactive = no such curve, though single readings can be large or run the other way.

SMILES	Pf growth 48h	Cycloheximide cs	NS1 inh	Shiga inhibitor	Pf growth 96h
O=C(NCCc1cccs1)c1cccs1	240%	50*	/	91*	?
COc1ccc(OCc2cc(C(=O)N(C)Cc3nccn3C)no2)c2ccccc12	-30%	7	-19%	22	?
O=C(O)CCCCn1ccc(=O)[nH]c1=O	/	/	1%	/	/
O=C(CCC1CCCCC1)Nc1ccccc1O	-61%	39*	-62%	107*	/
CCOC(=O)Nc1ccc2c(c1)N(C(=O)N1CCN(C)CC1)c1ccccc1CC2	12µM*	6	2%	-4	0%
Cn1c(NC2CCCCC2)c(N=O)c(=O)n(C)c1=O	12%	-2	/	-8	?
Cc1ccc(-c2nnc(Cc3ccc([N+](=O)[O-])cc3)o2)cc1	i	56*	/	69*	1%
Cc1ccc(C)c(-n2cc(CNCCc3cnccn3)c(-c3ccccc3)n2)c1	7.4µM*	-1	0%	17	?
CC1CCC(=O)N(CCOc2ccccc2)CC1 (centres undefined)	98%	39*	-11%	58*	-34%
CN(CC(=O)O)c1ccc(S(=O)(=O)N2CCOCC2)cc1[N+](=O)[O-]	2.6µM*	-2	5%	-11	95%
O=C(CCS(=O)(=O)c1cccs1)NC1CCCCCC1	89%	31*	0%	115*	?
O=C(Nc1nc2ccccc2[nH]1)C1CCN(C(=O)c2ccc(F)cc2)CC1	-7%	/	/	/	5%
NC(=O)c1ccccc1NC(=O)c1ccc2ccccc2c1	181%	57*	-12%	79*	285%
COc1ccc(Cn2c(=N)c(C(=O)NC3CCCCC3)cc3c(=O)n4ccccc4nc32)cc1	4.7µM*	14	-13%	38	1.9µM*
O=C(CSc1n[nH]c(-c2ccccc2)n1)N1CCCC1	53%	16	-7%	65*	0%
COC(=O)c1ccc2[nH]c3c(c2c1)CC(C)CC3 (centres undefined)	29%	36*	-5%	59*	?
Cc1onc(-c2ccccc2)c1NC(=O)N(CCC#N)Cc1ccccc1	?	-2	0%	-15	?
COc1ccc(/C=N/NC(=O)c2cccc(Br)c2)cc1COc1ccccn1	-12%	14*	-4%	11	24%
Cc1cc(N/N=C/c2ccc(O)cc2O)nc(-c2ccccc2O)n1	2.6µM*	59*	13%	+	?
CC(C)NC(=O)[C@]1(C)CCC[C@@]2(C)C3CC[C@@]4(C)C[C@]3(CCC21)CC4=O (some centres undefined)	7%	/	/	/	29%
CCN1CCN(c2cc(C)c3cc(NC(=O)c4cncc(Br)c4)ccc3n2)CC1	0.1µM*	-7	-9%	-22	1.9µM*
CCN(C(=O)c1ccco1)c1nc(-c2ccc(OC)cc2)cs1	-15%	41*	-43%	59	?
C#CC[N+]1(CC#Cc2ccccc2)CCCCC1	?	-5	/	1	0%
Cc1ccc(S(=O)(=O)Nc2ccc(NC(=O)c3c(F)c(F)c(F)c(F)c3F)cc2)cc1	?	-3	/	-6	9%
O=C(NCC(c1ccco1)N1CCOCC1)c1ccc(F)c(F)c1 (centres undefined)	52%	/	/	/	0%
SMILES	Pf growth 48h	Cycloheximide cs	NS1 inh	Shiga inhibitor	Pf growth 96h
COc1ccc(CC(=O)Nc2ccc3c(c2)CCC3)cc1OC	/	12	-9%	4	7%
Cc1nnc(Oc2ccc([N+](=O)[O-])cc2)c2ccccc12	67%	11	-4%	30	40%
CCSc1cc(N2CCCC2)nc(-c2ccccc2Cl)n1	2%	1	-22%	17	5%
COc1ccc(C(=O)C(CO)Oc2ccccc2OC)cc1OC (centres undefined)	12%	8	2%	-4	?
COc1cccc(NC(=O)c2ccc(-c3ccccc3[N+](=O)[O-])o2)c1	-4%	25	/	37	26%
CC1(C)CSC(=NCCc2ccccc2)N1	17%	14*	-6%	54*	28%
